Assay results as given in ChEMBL document CHEMBL4513216, “Probing the Open Global Health Chemical Diversity Library for Multistage-Active Starting Points for Next-Generation Antimalarials” (ACS Infect Dis, 2020).
Screen size: about 68,000 compounds; about 2,700 (4%) showed an effect of 50% or more. What follows is part of a selection rich in strong results, with near analogues and random picks from the rest.

test system: Plasmodium berghei; experiment: Screen against P. berghei liver stage (PbLuc), transformed with Luciferase, at 2uM; type: functional, HepG2; details: tested at 2 uM

Structure (SMILES)	INHIBITION [%]
CCC(C)NC(=O)CN1CCC2(CC1)OCCO2 (stereo not given)	34.18
O=C(C1CCC1)N1CCC2(CC1)OCCO2	11.87
CCCOC(=O)C(C)Sc1nnnn1C1CCOCC1 (stereo not given)	71.4
O=C(NCc1cncc2c1CCN(CC1CCOC1)C2)c1ccno1 (stereo not given)	69.13
COc1ccc(-n2cnnc2CC2CCNCC2)cc1	-22
CC(OCC(F)(F)F)C(=O)NCCN(C)C (stereo not given)	-6.73
Cc1ccc(CN2CC[C@H](c3nnc(COc4ccc(F)cc4)o3)C2)o1	17.76
CCS(=O)(=O)Nc1cnn(Cc2cccc(Cl)c2)c1	20.19
CS(=O)(=O)N1C[C@H]2CCCN(Cc3nccs3)[C@H]2C1	14.65
O=C(c1nc(Cc2c[nH]c3ccccc23)no1)N1CCOCC1	-33.88
CC(C)NC(=O)c1nc(Cn2c(C(F)(F)F)nc3ccccc32)no1	37.53
CC(Cn1cncn1)NC(=O)NCC(C)(C)c1ccc(F)cc1 (stereo not given)	38.1
CC(C)OCCCN1CCCC(c2nc3ccccc3n2C(C)C)C1 (stereo not given)	-25.8
NCc1cn(CC2CCCN(C(=O)NCc3ccc(Cl)cc3)C2)nn1 (stereo not given)	62.51
O=C(NC1CC1)c1nc(Cn2c(C(F)F)nc3ccccc32)no1	29.87
O=C([C@@H]1COC[C@H]2CN(C3CCOCC3)C[C@H]21)N1CCCO1	35.15
O=C(NCC1CCCOC1)c1ccc(-c2cccs2)[nH]c1=O (stereo not given)	38.67
CCc1nc(C2CCCN2CCCSC)no1 (stereo not given)	55.92
COc1ccc(N2CCC(N3CCOC(C(F)(F)F)C3)CC2)cc1 (stereo not given)	10.95
CNC(=O)[C@H]1C[C@H]2OCC[C@H]2N(CC2CCOCC2)C1	-14.24
CC(=O)NC(C)C1=CCCN(Cc2ccc(C(=O)O)cc2)C1 (stereo not given)	43.44
O=C(NCCO)c1cc(-c2ccc3c(c2)CCO3)n[nH]1	51.31
CC(=O)N(Cc1noc(C)n1)C1CCN(Cc2ccncc2Cl)C1 (stereo not given)	53.72
Cc1nn(C)c(N(C)C)c1CNC(C)COc1ccc(F)cc1F (stereo not given)	25.03
CC(=O)Nc1ccc(CNCc2ccc(CS(C)(=O)=O)cc2)cc1	-1.53
CC[S+](CC)[c-]1c(=O)[nH]c(=O)n(CCc2ccc(F)cc2)c1=O	9.31
O=C([C@H]1C[C@H]2OCC[C@H]2N(CC2CCOCC2)C1)N1CCCC1	58.93

Structure (SMILES)	INHIBITION [%]
Cc1nc(C)n(CC2CCCN2Cc2cn3c(C)cccc3n2)n1 (stereo not given)	-17.11
COc1ccccc1OCCC(=O)NCc1ncc(C)c(OC)c1C	40.51
CCc1nc(-c2ccc(C(=O)N3CCC4(CC3)OCCO4)cc2)no1	59.75
CC(Sc1nnnn1C1CCOCC1)C(=O)NC1CCCCC1 (stereo not given)	-33.07
Cc1nccn1-c1ccc(=O)n(CCNC(=O)c2cccs2)n1	-47.31
O=C([C@H]1C[C@H]2OCC[C@H]2N(CC2CCOCC2)C1)N1CCCCO1	26.31
COC(C)(C)CNC(=O)N1CCCC1c1c(C)n[nH]c1C (stereo not given)	22.83
O=C([C@H]1C[C@H]2OCC[C@H]2N(CC2CC2)C1)N1CCCC1	63.14
O=C([C@@H]1COC[C@H]2CN(c3ccncn3)C[C@H]21)N1CCCC1	25.58
CCC(=O)N1CCC2(CC1)CC(CC(=O)N(C)C)c1ccc(F)cc12 (stereo not given)	-0.45
Cc1cccn2c(CNC(C)CCc3ccc(O)cc3)cnc12 (stereo not given)	-19.78
Cc1nc2ccccc2n1CCNCc1cccc(C#N)c1	-5.59
Cn1cc(C(=O)N2C[C@H]3CC(Oc4ccccc4)C[C@H]3C2)cn1 (stereo not given in full)	-36.58
CCc1nnc2n1CCN(CC(=O)Nc1cc(C)on1)C2	13.91
Cc1cc(C)c(C(=O)N2CCOC(CCN(C)C)C2)o1 (stereo not given)	-36.52
COc1cc(C(=O)N(C2CC2)C2CC(=O)NC2=O)ccc1C (stereo not given)	11.18
CC1c2ncc(Cn3cccn3)n2CCN1Cc1ccc(F)cc1 (stereo not given)	17.24
CC(C)CN(CC(O)c1ccc(F)cc1)C(=O)c1cc[nH]n1 (stereo not given)	10.91
CC(C(=O)NCc1ccnc(N2CCN(C)CC2)c1)n1cccn1 (stereo not given)	53.12
Cc1ccc(C(=O)N(Cc2ccc(F)cc2)C2CC2)c(=O)[nH]1	27.33
Cc1ccc(C)c(OCc2cc(C(=O)N(C)CC(O)CO)no2)c1 (stereo not given)	-10.86
CC1CN(Cc2nccn2C)CCN1c1ccc2nncn2n1 (stereo not given)	3.9
CCc1ncc(C(=O)NCC2CCN(Cc3ccncc3)CC2)cn1	-6.29
COCCOc1cc(C)ccc1NC(=O)N(C)Cc1cnn(C)c1	64.16
Cc1ccc(NC(=O)C2CSCN2C(=O)c2cnccn2)cc1C (stereo not given)	54.2
CCOc1cc(C(=O)N2CCCC(c3noc(C)n3)C2)ccn1 (stereo not given)	-29.94
Cc1ncsc1CN(Cc1ccccc1)Cc1ccncc1	61.06

Structure (SMILES)	INHIBITION [%]
Cc1cc(-c2nnn(CCC(N)=O)n2)ccc1F	5
CCS(=O)(=O)Nc1cnn(Cc2cccc(F)c2)c1	3.58
Cc1nc(-c2ccncc2)ncc1C(C)NC(=O)CN1CCCCC1 (stereo not given)	50.41
CCNC(=O)NCCCn1nc2ccccn2c1=O	-53.4
CCN(CCO)C(=O)C1CCC(=O)N(CCc2cccc(F)c2)C1 (stereo not given)	30.62
Cc1noc2ncc(C(=O)NCC3CCN(C(C)C)C3)cc12 (stereo not given)	-5.2
O=C(CCCN1CCOC1=O)Nc1cnn(-c2ccccc2Cl)c1	-16.28
CC(NC(=O)NCc1cccs1)c1ccc2c(c1)CCC(=O)N2 (stereo not given)	16.84
CCN1CCN(c2ccccc2NC(=O)N(C)C2CCSC2)CC1 (stereo not given)	25.08
CC(Sc1nnnn1C1CCOCC1)C(F)(F)F (stereo not given)	5.55
COc1ccc(Br)cc1NCC(=O)NC(C)(C#N)C1CC1 (stereo not given)	-0.46
O=C(Nc1cccnc1)[C@H]1C[C@H]2CN(Cc3ccc(F)cc3)C[C@@H]1O2	6.35
CN(Cc1ccco1)C(=O)NCc1ccnc(SC(C)(C)C)c1	53.29
O=C(c1ccc2nncn2c1)N1CCCCC1Cn1cccn1 (stereo not given)	39.47
O=C(C1CCC1)N1CCCC1c1nnc2n1CCCCC2 (stereo not given)	41.56
O=C(c1cccnc1-c1ccoc1)N1C[C@@H]2CC[C@H]1C2	-15.77
CS(=O)(=O)NCC1CCCN(C(=O)Nc2ccccc2F)C1 (stereo not given)	-5.61
CN(Cc1c(F)cccc1Cl)C(=O)c1cnn(CCN2CCOCC2)c1	-9.03
Cc1ccc(NC(=O)C2CSCN2C(=O)c2cc[nH]n2)c(C)c1 (stereo not given)	-16.12
COc1ccnc(CN2CCC=C(C(C)NC(C)=O)C2)c1OC (stereo not given)	21.97
N#Cc1ccnc(N2CCC(c3nccn3Cc3cscn3)CC2)c1	45.58
CC(C)Nc1cccc(CNC(=O)N2CCC(N3CC=CC3)C2)c1 (stereo not given)	58.34
Cc1cccc(C(=O)N2CCCCC2c2[nH]ncc2S(C)(=O)=O)c1 (stereo not given)	52.69
O=C1C[C@@H]2CCN(Cc3ccccc3)C[C@@H]2CCN1c1ccccc1	44.84
c1ccc(NC[C@@H]2CCC[C@@H]3CN(Cc4nccs4)C[C@@H]32)nc1	38.11
O=C(CC1COCCN1C(=O)c1cscn1)c1ccccc1 (stereo not given)	5.43
CC(C)N1CC(C(=O)NCc2ccnc(-n3cccn3)c2)CC1=O (stereo not given)	-47.05

Structure (SMILES)	INHIBITION [%]
C1CC(N2C[C@@H]3COC[C@]3(COCC3CCOCC3)C2)C1	22.96
CN(CCN1CCCCCC1)C(=O)c1c(O)cccc1O	-46.57
CC(=O)NCC1CCC2(CCN(c3ncnc4oc(C)nc34)CC2)O1 (stereo not given)	-7.91
O=C(O)C1(Oc2ccc3ccccc3c2)CCN(c2ccncc2)CC1	2.04
COCCOCC(=O)Nc1cc(C)ccc1F	12.56
CCn1cc(NC(=O)c2cccc(OCC(F)(F)F)n2)cn1	-44.13
CCc1nc(CN2CCCC(Cn3nc(C)nc3C)C2)no1 (stereo not given)	70.27
Cc1ncc(CN(C)C(=O)Nc2ccc(CN3CCOC3=O)cc2)s1	10.61
COc1ccc(OCc2cc(C(=O)N3CC=CC3)n[nH]2)c(Cl)c1	27.77
CS(=O)(=O)NCc1cncc2c1CCN(CC1CCOC1)C2 (stereo not given)	52.05
CCN(CC)Cc1cc(C(=O)N2CCC3(CC2)NCCNC3=O)c(C)o1	64.71
CCCn1nc2c(cc1=O)CN(Cc1nc(C)c(C)o1)CC2	44.43
Cc1nnc(C2CCN(C(=O)c3ccsc3)CC2)s1	7.68
CN(CCc1ccccc1)Cc1cc(C(=O)N2CCN(C)C(=O)C2)no1	-64.43
COC1CCN(C(=O)CC2CCCC2)CC(=O)N(C)c2ccccc21 (stereo not given)	8.41
COCCOCC(=O)NCc1ccc(N(C)C)nc1	64.08
COCCC(=O)NCC1COc2cc(OC)ccc2C1 (stereo not given)	-26.75
Fc1ccc(N2CCCN(Cc3ccc(-c4cc[nH]n4)o3)CC2)cc1	-62.99
OCC1CCC2(CC1)CN(Cc1ccccc1F)Cc1ccccc1O2 (stereo not given)	2.71
COCc1cnc2n1CCN(C(=O)C1=CCCCC1)C2C (stereo not given)	11.55
Cc1noc(C(C)N(C)CC(=O)NCCc2ccc(Cl)cc2)n1 (stereo not given)	11.8
CN(C)CCCn1ccnc1C1CCCN(c2ncc(Cl)cc2F)C1 (stereo not given)	-18.59
CC(=O)N(Cc1noc(C)n1)C1CCN(Cc2ccccn2)C1 (stereo not given)	6.31
CC(NC(=O)NCCCN(C)C)c1ccc2c(c1)CCC(=O)N2 (stereo not given)	2.08
